Records with an inconclusive call do not appear. The source made the active and inactive calls. Calls come from the whole dose curve; as a rule, active = well fitted cell-killing curve with a large enough effect; inconclusive = small, poorly fitted or top-dose-only effect, or effect the other way; inactive = flat fitted curve, though single readings scatter.
What was measured:
Test in all cases: Primary qHTS to identify gynecologic anti-cancer compounds using libraries of approved drugs and bioactive compounds (AID 1345084); note: nearly all actives have a fitted effect of over 55% in size
Settings in all cases: Gynecologic cancer cell panel viability, ATPlite luminescence, 48 h; series mostly up to 57.5 µM
OV90 = system: OV90
Summary of the method: (§1)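 Cytotoxicity screen measuring ATP content by luciferase luminescence. Each compound is applied at five concentrations for 48 h at 37 C with 5% CO2.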

PA-1 = system: PA-1
Summary of the method: as §1

SKOV3 = system: SKOV3
Summary of the method: as §1

Tov-21-G = system: Tov-21-G
Summary of the method: as §1

Tov112D = system: Tov112D
Summary of the method: as §1
% is set by controls: 0 for no effect and ±100 for the full control effect.

CC(C)[C@@H](C(=O)O)N1Cc2c(cc(O)c3c2O[C@]2(C3)[C@H](C)CCC3C(C)(C)[C@H](O)[C@H](O)C[C@@]32C)C1=O (stereo not given in full)
inactive: Potency (OV90) | Potency (PA-1) | Potency (SKOV3) | Potency (Tov-21-G) | Potency (Tov112D)

C=C1CCC2C(C)(C)CCC[C@]2(C)[C@H]1CC/C(C)=C/C(=O)O (stereo not given in full)
inactive: Potency (OV90) | Potency (PA-1) | Potency (SKOV3) | Potency (Tov-21-G) | Potency (Tov112D)

CCCCCOC(=O)Nc1nc(=O)n(C2O[C@H](C)[C@@H](O)[C@H]2O)cc1F (stereo not given in full)
inactive: Potency (OV90) | Potency (PA-1) | Potency (SKOV3) | Potency (Tov-21-G) | Potency (Tov112D)

CC(=O)OCC1=C[C@@H]2OC(=O)C3=CO[C@@H](O[C@@H]4O[C@H](CO)[C@@H](O)[C@H](O)[C@H]4O)[C@H]1[C@@H]32
inactive: Potency (OV90) | Potency (PA-1) | Potency (SKOV3) | Potency (Tov-21-G) | Potency (Tov112D)

CC1=CC(=O)CC(C)(C)C1CCC(C)O[C@@H]1O[C@H](CO)[C@@H](O)[C@H](O)[C@H]1O (stereo not given in full)
inactive: Potency (OV90) | Potency (PA-1) | Potency (SKOV3) | Potency (Tov-21-G) | Potency (Tov112D)

CC1=CCC[C@@H]2[C@@](C)(CCc3ccoc3)[C@H](C(=O)O)CC[C@@]12C
inactive: Potency (OV90) | Potency (PA-1) | Potency (SKOV3) | Potency (Tov-21-G) | Potency (Tov112D)

C/C=C(\C)C(=O)OCC1OC(OCC2OC(OC3(CO)OC(CO)C(O)C3O)C(O)C(O)C2O)C(O)C(O)C1O (stereo not given)
inactive: Potency (OV90) | Potency (PA-1) | Potency (SKOV3) | Potency (Tov-21-G) | Potency (Tov112D)

CC(C)c1ccc2c(c1)C(=O)CC1C(C)(C(=O)O)CCCC21C (stereo not given)
inactive: Potency (OV90) | Potency (PA-1) | Potency (SKOV3) | Potency (Tov-21-G) | Potency (Tov112D)

COc1cc(O)c(C(=O)O)c(CCc2ccccc2)c1
inactive: Potency (OV90) | Potency (PA-1) | Potency (SKOV3) | Potency (Tov-21-G) | Potency (Tov112D)

COc1cccc(OC)c1-c1nc(C(=O)N[C@@H](CC(C)C)C(=O)O)cn1-c1ccnc2cc(Cl)ccc12
inactive: Potency (OV90) | Potency (PA-1) | Potency (SKOV3) | Potency (Tov-21-G) | Potency (Tov112D)

CS(=O)(=O)c1ccccc1N1CCN(c2nc3c(c(=O)[nH]2)CSCC3)CC1
inactive: Potency (OV90) | Potency (PA-1) | Potency (SKOV3) | Potency (Tov-21-G) | Potency (Tov112D)

CC1=C[C@H]2[C@@H](CC1=O)[C@H](C)C[C@H](O)[C@H]2C(C)C
inactive: Potency (OV90) | Potency (PA-1) | Potency (SKOV3) | Potency (Tov-21-G) | Potency (Tov112D)

C=C1C[C@@]2(O)O[C@@]3(C[C@H]2C(C)C)[C@@H](C)CC[C@@H]13
inactive: Potency (OV90) | Potency (PA-1) | Potency (SKOV3) | Potency (Tov-21-G) | Potency (Tov112D)

N#CC1C(=O)N=C(c2cc(Cl)ccc2O)C=C1c1cc(OCc2ccccc2)cc(OCc2ccccc2)c1 (stereo not given)
inactive: Potency (OV90) | Potency (PA-1) | Potency (SKOV3) | Potency (Tov-21-G) | Potency (Tov112D)

C=C(COC(=O)C(C)C)C1Oc2cc(C(C)=O)ccc2C1OC(=O)C(C)C (stereo not given)
inactive: Potency (OV90) | Potency (PA-1) | Potency (SKOV3) | Potency (Tov-21-G) | Potency (Tov112D)

CC(=O)OCC1=CCC2C(C)(C)CCCC2(C)C12CCC(C)(CC(=O)O)O2 (stereo not given)
inactive: Potency (OV90) | Potency (PA-1) | Potency (SKOV3) | Potency (Tov-21-G) | Potency (Tov112D)

COc1ccc(CCC(=O)O)c(O[C@@H]2O[C@H](CO)[C@@H](O)[C@H](O)[C@H]2O)c1
inactive: Potency (OV90) | Potency (PA-1) | Potency (SKOV3) | Potency (Tov-21-G) | Potency (Tov112D)

CC1=C(C)C(=O)OC(C(C)C2C(O)CC3C4C5OC5C5(O)CC(OC6OC(CO)C(OC7OC(C)C(O)C(O)C7O)C(O)C6O)CC(O)C5(C)C4CCC32C)C1 (stereo not given)
inactive: Potency (OV90) | Potency (PA-1) | Potency (SKOV3) | Potency (Tov-21-G) | Potency (Tov112D)

C=C(COC(=O)CC(C)C)C1Cc2cc(C(C)=O)ccc2O1 (stereo not given)
inactive: Potency (OV90) | Potency (PA-1) | Potency (SKOV3) | Potency (Tov-21-G) | Potency (Tov112D)

CC(C)CC(=O)O[C@@H]1O[C@H](CO)[C@@H](O[C@H]2O[C@H](C)[C@@H](N[C@H]3C=C(CO)[C@@H](O[C@H]4O[C@H](CO)[C@@H](O[C@H]5O[C@H](CO)[C@@H](O[C@H]6O[C@H](CO)[C@@H](O)[C@H](O)[C@H]6O)[C@H](O)[C@H]5O)[C@H](O)[C@H]4O)[C@H](O)[C@H]3O)[C@H](O)[C@H]2O)[C@H](O)[C@H]1O
inactive: activity change, negative = cytotoxicity (OV90) 4.33% [at 11.6 µM] | activity change, negative = cytotoxicity (PA-1) -1.75% [at 11.6 µM] | activity change, negative = cytotoxicity (SKOV3) 18.6% [at 11.6 µM] | activity change, negative = cytotoxicity (Tov-21-G) 2.23% [at 11.6 µM] | activity change, negative = cytotoxicity (Tov112D) -0.277% [at 11.6 µM]

COc1cc(/C=C/c2ccccc2)c(C(=O)O)c(O)c1CC=C(C)C
inactive: Potency (OV90) | Potency (PA-1) | Potency (SKOV3) | Potency (Tov-21-G) | Potency (Tov112D)

C[C@@H]1O[C@@H](O[C@H]2[C@H](O)[C@@H](O)[C@H](OC[C@H]3O[C@@H](OC(=O)[C@]45CCC(C)(C)C[C@H]4C4=CCC6[C@@]7(C)C[C@@H](O)[C@H](O)[C@@](C)(CO)C7[C@H](O)C[C@@]6(C)[C@]4(C)CC5)[C@H](O)[C@@H](O)[C@@H]3O)O[C@@H]2CO)[C@H](O)[C@H](O)[C@H]1O (stereo not given in full)
inactive: activity change, negative = cytotoxicity (OV90) -3.81% [at 11.6 µM] | activity change, negative = cytotoxicity (PA-1) 2.94% [at 11.6 µM] | activity change, negative = cytotoxicity (SKOV3) -6.07% [at 11.6 µM] | activity change, negative = cytotoxicity (Tov-21-G) -3.2% [at 11.6 µM] | activity change, negative = cytotoxicity (Tov112D) -3.4% [at 11.6 µM]

Reference: PubChem BioAssay (NCATS)
